# PubChem BioAssay (NCATS)
# Inconclusive results are not listed. Active and inactive are the calls of the source. Unless noted, calls come from the whole dose curve; as a rule, active = well fitted curve in the direction sought with a large enough effect; inconclusive = small, poorly fitted or top-dose-only effect, or another doubt; inactive = no such curve, though single readings can be large; an effect the other way counts as inactive or inconclusive.
# How the values were obtained:
# [1] = target: Thyrotropin receptor (Homo sapiens) (UniProt P16473); assay: qHTS Assay for Antagonists of the Thyroid Stimulating Hormone Receptor (AID 488980); note: series mostly up to about 58 µM
# Chain of Thyrotropin receptor (Homo sapiens) (P16473 whole entry, looked up): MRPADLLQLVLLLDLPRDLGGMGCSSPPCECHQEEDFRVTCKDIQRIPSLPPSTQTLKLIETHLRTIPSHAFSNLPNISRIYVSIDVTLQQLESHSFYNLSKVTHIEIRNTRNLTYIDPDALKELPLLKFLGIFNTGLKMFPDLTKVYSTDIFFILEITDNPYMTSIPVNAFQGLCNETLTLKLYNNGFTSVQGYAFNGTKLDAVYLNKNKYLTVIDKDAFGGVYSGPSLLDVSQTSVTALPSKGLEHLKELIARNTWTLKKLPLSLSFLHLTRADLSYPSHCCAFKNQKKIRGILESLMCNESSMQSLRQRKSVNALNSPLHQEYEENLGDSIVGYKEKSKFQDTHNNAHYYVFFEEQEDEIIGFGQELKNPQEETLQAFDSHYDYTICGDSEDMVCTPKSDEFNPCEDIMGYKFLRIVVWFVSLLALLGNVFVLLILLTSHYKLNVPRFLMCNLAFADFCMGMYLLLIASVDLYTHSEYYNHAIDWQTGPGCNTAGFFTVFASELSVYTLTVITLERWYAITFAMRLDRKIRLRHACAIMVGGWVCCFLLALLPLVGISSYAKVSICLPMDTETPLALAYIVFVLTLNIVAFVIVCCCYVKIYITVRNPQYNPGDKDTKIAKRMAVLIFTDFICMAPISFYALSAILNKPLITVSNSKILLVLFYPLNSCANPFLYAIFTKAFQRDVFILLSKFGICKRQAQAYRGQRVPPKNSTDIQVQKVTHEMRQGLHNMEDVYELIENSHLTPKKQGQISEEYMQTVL
# Outline: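 Inhibition of cAMP raised by EC80 TSH (4 nM final) was read by HTRF, with lysate cAMP competing against cAMP-d2 for cryptate antibody after 30 min at room temperature. The cells were transfected HEK293 held in phosphodiesterase inhibitor RO 20-1724 at 70 uM.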
# [2] = target: Galactokinase (Homo sapiens) (UniProt P51570); assay: qHTS Validation Assay for Inhibitors of Human Galactokinase (GALK) (AID 493189)
# Chain of Galactokinase (Homo sapiens) (P51570 whole entry, looked up): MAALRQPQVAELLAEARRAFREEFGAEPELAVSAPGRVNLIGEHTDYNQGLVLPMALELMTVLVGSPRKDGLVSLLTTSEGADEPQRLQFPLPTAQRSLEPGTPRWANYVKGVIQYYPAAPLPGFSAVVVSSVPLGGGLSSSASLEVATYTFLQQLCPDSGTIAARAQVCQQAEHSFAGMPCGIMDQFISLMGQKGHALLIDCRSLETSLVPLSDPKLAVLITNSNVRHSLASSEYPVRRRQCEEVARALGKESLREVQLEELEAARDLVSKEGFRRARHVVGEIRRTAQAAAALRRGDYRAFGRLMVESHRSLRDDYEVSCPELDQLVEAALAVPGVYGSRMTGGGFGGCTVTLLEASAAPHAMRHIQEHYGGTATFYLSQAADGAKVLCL
# Outline: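 Inhibition was measured as remaining ATP, detected by luciferase luminescence after a 1 h room-temperature reaction. Final conditions: 5 nM GALK, 100 uM galactose, 35 uM ATP, pH 8.0 HEPES buffer.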
# [3] = Validation screen for small molecules that induce DNA re-replication in SW480 colon adenocarcinoma cells (AID 504364)
# Outline: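 SW480 cells seeded at 250 per well were exposed to compound or DMSO for 48 hr at 37 C, 5% CO2, then stained with Hoechst for 40 min. DNA content per nucleus was imaged (405 nm ex, 500-530 nm em).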
# [4] = target: Estrogen receptor (Homo sapiens) (UniProt P03372); assay: qHTS assay for small molecule agonists of estrogen receptor alpha signaling (AID 588514; calls by dose curve; note: nearly all actives have a fitted effect of over 70% in size)
# Chain of Estrogen receptor (Homo sapiens) (P03372 whole entry, looked up): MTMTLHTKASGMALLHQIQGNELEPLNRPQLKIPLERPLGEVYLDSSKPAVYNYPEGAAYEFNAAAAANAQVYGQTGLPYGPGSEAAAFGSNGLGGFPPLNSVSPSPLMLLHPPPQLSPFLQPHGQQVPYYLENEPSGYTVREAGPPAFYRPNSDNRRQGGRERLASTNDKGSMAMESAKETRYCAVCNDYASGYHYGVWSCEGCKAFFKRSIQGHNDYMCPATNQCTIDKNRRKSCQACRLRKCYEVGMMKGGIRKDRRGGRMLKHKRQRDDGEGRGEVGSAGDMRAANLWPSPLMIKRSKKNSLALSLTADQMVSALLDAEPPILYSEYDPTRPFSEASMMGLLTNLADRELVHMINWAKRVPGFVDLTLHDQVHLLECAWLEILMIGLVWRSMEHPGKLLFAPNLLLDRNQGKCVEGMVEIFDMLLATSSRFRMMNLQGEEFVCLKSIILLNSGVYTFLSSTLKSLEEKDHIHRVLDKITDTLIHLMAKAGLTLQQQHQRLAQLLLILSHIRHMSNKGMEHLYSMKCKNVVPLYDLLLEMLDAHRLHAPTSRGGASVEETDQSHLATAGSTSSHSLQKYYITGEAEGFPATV
# Outline: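 ER-alpha-UAS-bla GripTite HEK 293 cells in medium with 2% charcoal/dextran-treated FBS were treated with compound titrations at 37 C for 18 hrs; beta-lactamase reporter read by CCF4 fluorescence after 2 hrs at RT.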
smiles,measurement,setting,value
N=c1ccn2c(n1)O[C@H]1[C@@H](O)[C@@H](CO)O[C@H]12,outcome,[1],inactive
same,outcome,[2],inactive
same,outcome,[3],inactive
OC[C@@H](O)[C@@H](O)[C@H](O)[C@@H](O)CO,outcome,[4],inactive
CC(C=CC1=C(C)CCCC1(C)C)=CC=CC(C)=CC(=O)Nc1ccc(O)cc1,outcome,[4],inactive
